# PrPC TRFRET = cell surface PrPC inhibition, primary TR-FRET screen | inhibition, % at 13.8 µM | P04156 | TR-FRET read-out | hit rate 0.43% among 370,000; in the data active means inhibition above about 24%; further: 0% = median of the test wells and 100% = reference compound wells
# FBA Mtb inh = inhibits M. tuberculosis FBA enzyme | inhibition, % at 1 µM | P9WQA3 | hit rate 2.3% among 360,000 | AID 588726 | purified M. tuberculosis FBA, fluorescence read-out;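 further: 0% = vehicle and 100% = reference inhibitor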
# Target sequence (P9WQA3 whole entry, looked up): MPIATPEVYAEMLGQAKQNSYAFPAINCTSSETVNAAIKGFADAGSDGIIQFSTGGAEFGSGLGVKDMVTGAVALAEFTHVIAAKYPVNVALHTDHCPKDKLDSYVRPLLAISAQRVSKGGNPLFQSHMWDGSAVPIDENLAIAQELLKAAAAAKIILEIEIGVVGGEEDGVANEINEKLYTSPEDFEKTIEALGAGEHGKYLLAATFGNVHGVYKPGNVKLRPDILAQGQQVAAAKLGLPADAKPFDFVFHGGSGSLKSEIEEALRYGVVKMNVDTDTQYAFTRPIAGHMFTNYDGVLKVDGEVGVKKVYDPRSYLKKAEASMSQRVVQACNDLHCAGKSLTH
# GDH-TPI counter-1 = inhibits GDH-TPI coupling enzymes, artifact for Mtb FBA screen | GDH-TPI coupled enzyme counterscreen, NADH absorbance | inhibition, % at 4.8 µM | hit rate 1.2% among 360,000 | AID 588335; in the data active means inhibition above about 30%;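 further: 0% = DMSO wells and 100% = wells lacking the enzyme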
# BH1578 lux ind = inducers of Vibrio cholerae quorum light production without autoinducers | V. cholerae BH1578 lux reporter, luminescence, 6 h | hit rate 0.16% among 350,000 | activation, % at 18.7 µM | AID 588436; in the data active means activation mostly above about 9.7%, no sharp cut-off
# SARS 3CLpro inh = SARS-CoV 3CLpro protease inhibition. P0C6X7. recombinant SARS-CoV 3CLpro, quenched FRET peptide cleavage. inhibition, % at 6 µM. hit rate 0.14% among 290,000. AID 1706; in the data active means inhibition above about 12%
# Mtb FBA inh conf = confirmation of M. tuberculosis fructose-bisphosphate aldolase inhibitors; hit rate 78% among 5,600; inhibition, % at 1 µM; shares compounds with FBA Mtb inh; purified M. tuberculosis FBA, fluorescence read-out;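 further: 0% = vehicle wells and 100% = reference inhibitor wells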
# GDH-TPI counter-2 = counter-screen for M. tuberculosis FBA inhibitors: GDH-TPI coupled enzyme inhibition. inhibition, % at 1 µM. hit rate 81% among 5,600. GDH-TPI coupled enzyme counterscreen, fluorescence. shares compounds with FBA Mtb inh; in the data active means inhibition above about 10%
# GDH-TPI dose = counter-screen for M. tuberculosis FBA inhibitors: GDH-TPI dose response; shares compounds with FBA Mtb inh; GDH-TPI coupled enzyme assay, fluorescence, artifact counterscreen; IC50, µM; hit rate 79% among 170; AID 652145; call rule not given here
# The depositor's hits bear a star; i = inactive; nt = no result given; + = active, no number. Only some compounds are listed: those with a hit (about 3.9% of all), similar ones and a draw of the others. Unless noted, no stated cut-off is given here; in the data, active means inhibition above about 27%; inactive means the rest.
SMILES,PrPC TRFRET,FBA Mtb inh,GDH-TPI counter-1,BH1578 lux ind,SARS 3CLpro inh,Mtb FBA inh conf,GDH-TPI counter-2,others
OCC1OC(Nc2ccccc2C=NO)C(O)C1O (centres undefined),0,5,7,5,nt,nt,nt,
O=c1c(-c2ccc(Cl)cc2)coc2c(CN3CCCCC3)c(O)ccc12,-13,27*,12,-1,4,2,0,
CCOC(=O)COc1ccc2c(c1)C(=O)CC(C)(C)O2,-5,48*,20,0,-9,23,6,GDH-TPI dose=2.9*
O=C(CCN1C(=O)/C(=C\c2ccccc2)SC1=S)Nc1ccc(C(=O)O)cc1,-6,-1,5,0,3,nt,nt,
COCCCN1C(=O)C(=O)/C(=C(/O)c2ccc(S(=O)(=O)N3CCOCC3)cc2)C1c1ccc(OC)cc1 (centres undefined),-7,2,16,-3,0,nt,nt,
COc1ccc(C(=O)C2CCCN(Cc3ccc4nonc4c3)C2)c(OC)c1 (centres undefined),-10,57*,3,-3,-2,153*,135*,
CCOc1ccc(C(C(=O)NCC2CCCO2)N(C(=O)c2snc(C(N)=O)c2N)c2ccccc2F)cc1 (centres undefined),-6,53*,13,i,1,62*,51*,
C#CCN1CC(N(C)CCOC(=O)c2ccc(F)cc2)CS1(=O)=O (centres undefined),4,nt,nt,nt,nt,nt,nt,
CCCN1C(=O)c2ccccc2NC1c1ccc(C)cc1 (centres undefined),10,78*,3,-1,5,5,-2,
Cc1nn(CC(=O)Nc2cccnc2)c(C)c1[N+](=O)[O-],-5,3,-9,2,8,nt,nt,
CC(=O)Nc1cccc(-c2cn3ccc(C)cc3n2)c1,-8,50*,12,0,-5,+,+,
CCOC(=O)c1[nH]c2cc3c(cc2c1NC(=O)CN1CCCC1)OCO3,6,73*,16,0,3,76*,49*,
Nc1[nH]c(C(=O)c2ccccc2)c(-c2ccc(C(F)(F)F)cc2)c1C(=O)NCc1ccc(Cl)cc1Cl,-2,nt,nt,nt,nt,nt,nt,
O=C(COc1ccccc1)Nc1cccc(-c2nc3cc4ccccc4cc3[nH]2)c1,-14,72*,29,-1,5,101*,79*,
O=C1C2N=NN(CC(=O)N3N=C(c4ccccc4)CC3c3ccc([N+](=O)[O-])cc3)C2C(=O)N1c1ccccc1 (centres undefined),-19,nt,nt,nt,2,nt,nt,
Cc1cc(NC(=O)c2cc(-c3cccs3)nc3ccccc23)no1,-7,71*,22,0,-4,-4,-7,
CN(c1ccccc1)S(=O)(=O)c1nnc(NC(=O)c2ccco2)s1,2,1,27,i,-3,nt,nt,
COC(=O)c1ccc2c(=O)sc(N3CCC(C(N)=O)CC3)nc2c1,0,40*,-2,0,-8,72*,61*,
COc1ccc(OC)c(/C=N/NC(=O)CCc2c(C)n[nH]c2C)c1,1,78*,5,-1,6,95*,89*,
COC(=O)[C@]12C[C@H](CC(=O)N3CCC(c4ccccc4)CC3)C(=O)N(Cc3ccc(Cl)cc3Cl)C1=C[C@H](COCc1ccccc1)O[C@@H]2C,-8,nt,nt,nt,nt,nt,nt,
COc1ccc(-c2cc(C(F)(F)F)nc(SCC(=O)NCCCN3CCOCC3)n2)cc1,2,34*,11,0,1,111*,84*,
CCC(C(=O)Nc1ccccc1N1CCCC1)c1ccccc1 (centres undefined),3,2,-4,0,3,nt,nt,
Cc1ccnc2nc(C(=O)OC(C)C(=O)NCc3ccccc3)nn12 (centres undefined),7,0,2,-3,nt,nt,nt,
O=C(NCC1CCOCC1)c1ccc(-c2ccc(F)c(F)c2)c2ccoc12,8,6,-7,0,nt,nt,nt,
OCc1ccc2c(c1)c(-c1ccc3c(c1)OCCO3)c(-c1ccccc1)n2-c1ccccc1,2,62*,-2,-1,nt,10,3,GDH-TPI dose=1.4*
SMILES,PrPC TRFRET,FBA Mtb inh,GDH-TPI counter-1,BH1578 lux ind,SARS 3CLpro inh,Mtb FBA inh conf,GDH-TPI counter-2,others
O=C(COc1ccc2c3c(c(=O)oc2c1)CCCC3)N[C@@H](Cc1ccccc1)C(=O)O,-1,59*,10,0,3,7,-1,
CN1C(=O)c2ccc(NC(=O)CSc3ccccc3)cc2C1=O,-8,-1,5,0,-4,nt,nt,
CCOC(=O)c1sc(-c2ccc(OC)cc2)cc1NC(C)=O,5,79*,19,0,3,153*,134*,
S=c1[nH]c(-c2ccccc2)cn1/N=C/c1cccs1,-3,31*,40*,0,2,152*,126*,
Cc1nc2ccc(C(=O)N(C)Cc3ccco3)cn2c1N(C)CC1CCCCC1,13,-1,8,i,nt,nt,nt,
COc1ccc(C2(OC)Oc3cc(OC)ccc3C(=O)C2(O)OC)cc1 (centres undefined),-5,3,9,i,nt,nt,nt,
Cc1cc(C(C)C)n2c(nc3ccccc32)c1C#N,nt,nt,nt,nt,4,nt,nt,
CN1C(=O)c2ccc(NC(=O)c3cccc(N4C(=O)CCC4=O)c3)cc2C1=O,-8,28*,8,1,1,81*,93*,
CN(C)C(=O)c1cccc(-c2cccc3nccn23)c1,-7,41*,7,1,nt,88*,58*,
Cc1ccc(S(=O)(=O)N/N=C\c2cc3c(cc2Br)OCO3)cc1,5,42*,8,i,5,9,-4,
CCc1nnc(NC(=O)c2sc3nc4c(cc3c2N)CCCCCC4)s1,4,61*,13,0,-1,7,-7,
N#Cc1c(N)c(C#N)c(-c2ccc(O)cc2)c2c1CCCC2,7,17,5,i,8,nt,nt,
COc1cc(-c2cc(C(=O)OCC(=O)NC3CC3)c3ccccc3n2)cc(OC)c1OC,-3,-1,8,i,nt,nt,nt,
COCCNC(=O)Cc1c(C)c2c(cc(C)c3c(C(C)(C)C)coc32)oc1=O,0,43*,12,-1,-1,70*,65*,
COCCCNC(=O)C[C@H]1C[C@@]2(C(=O)OC)C(=C[C@H](C(C)C)O[C@@H]2C2CC2)N(Cc2cccc3ccccc23)C1=O,-8,nt,nt,nt,nt,nt,nt,
COc1ccc2nc(SCC(=O)O)nc(C)c2c1,-2,39*,3,15*,-1,101*,90*,
CCNc1nc(Oc2ccc(C#N)cc2)cc(C(F)(F)F)n1,2,56*,7,0,-1,131*,88*,
C[C@@H]1COc2cc(Br)ccc2S(=O)(=O)N1Cc1cn(Cc2ccc(Cl)cc2)nn1,1,nt,nt,nt,nt,nt,nt,
COC(=O)Cc1c[nH]c2cccc(OCC(O)CN(Cc3ccc([N+](=O)[O-])cc3)C(C)(C)C)c12 (centres undefined),3,-1,0,i,5,nt,nt,
Cc1cc(OC(C)C(=O)NCc2ccccn2)c2c(C)c(C)c(=O)oc2c1 (centres undefined),-5,44*,10,i,0,+,173*,
CCCc1c2ccccc2nc2ccccc12,6,50*,8,-1,-1,38*,34*,
